TrxR1 substrate – is turned over as a substrate by rat TrxR1 | purified TrxR1 substrate turnover, NADPH consumption readout | hit rate 0.01% among 390,000 | O89049 | Potency, µM (highest dose often 114 µM), for inactives: top-dose activity change, negative = substrate turnover; further: potency means the concentration at half of the fitted maximal effect; nearly all actives have a fitted effect of over 50% in size
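Rat TrxR1, dispensed at 90 nM, was prereduced with 400 uM NADPH (final) for 5 min at ~22 deg C, then incubated with compound 15 min before 400 uM selenite. A first-read NADPH fluorescence drop versus no-compound background flagged substrates.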
PI4K2A block – blocks human PI4K2A kinase activity | AID 1346378 | hit rate 0.13% among 420,000 | Q9BTU6 | activity change, negative = inhibition, % at 76.9 µM | purified PI4K2A, ADP-Glo luminescence, 1 h; stronger effect = lower value; in the data active means activity change below about -50%; inconclusive means mostly about -30% to -49%;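 further: -100% = wells without enzyme as full effect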
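PI4K2A activity was measured by ADP-Glo luminescence: enzyme (4 ug/mL stock) and phosphatidylinositol (1.2 mM stock) in Tris pH 7.5/MgCl2/EGTA/Triton X-100 buffer were reacted with ATP (300 microM stock) for one hour at ambient temperature.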
PKM2 activator – increases activity of human pyruvate kinase M2. P14618. purified PKM2, Kinase-Glo ATP luminescence, activation; response scale: 0% is enzyme alone, no compound. Potency, µM (titrated, usually from 57.5 µM), for the others: at the top dose activation, most hits filed as activators. hit rate 0.34% among 260,000. AID 1631; further: potency means the concentration at half of the fitted maximal effect; nearly all actives have a fitted effect of over 55% in size
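Kinase-Glo luminescence reports ATP generated from ADP (0.1 mM) and PEP (0.5 mM) by purified hPK-M2 after 1 h at room temperature, pH 7.2 imidazole buffer; intermediate enzyme activity allows detecting inhibitors and activators.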
GALK inhibitor – blocks human galactokinase activity; Purified GALK, Kinase-Glo residual ATP luminescence; P51570; AID 1868; hit rate 0.007% among 270,000; Potency, µM (series often up to 57.5 µM), inactives show top-dose activity change, negative = inhibition, hits mostly inhibitors; further: potency means the concentration at half of the fitted maximal effect
Target sequence (P51570 whole entry, looked up): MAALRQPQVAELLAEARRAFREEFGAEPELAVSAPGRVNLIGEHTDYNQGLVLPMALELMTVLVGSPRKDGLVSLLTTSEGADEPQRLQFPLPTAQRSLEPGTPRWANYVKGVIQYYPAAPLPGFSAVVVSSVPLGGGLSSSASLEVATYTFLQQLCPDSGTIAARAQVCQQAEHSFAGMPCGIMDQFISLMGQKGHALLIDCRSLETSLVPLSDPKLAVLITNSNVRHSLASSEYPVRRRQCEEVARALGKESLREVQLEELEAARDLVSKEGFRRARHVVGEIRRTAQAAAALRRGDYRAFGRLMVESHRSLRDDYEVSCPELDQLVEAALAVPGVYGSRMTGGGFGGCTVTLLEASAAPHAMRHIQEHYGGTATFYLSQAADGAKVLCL
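Quantitative HTS: GALK 5 nM, ATP 35 uM, galactose 100 uM, 1 h room temperature, then luciferase-based ATP detection.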
TrxR1 inh – inhibitors of rat thioredoxin reductase 1; O89049; recombinant rTrxR1, NADPH fluorescence consumption, selenite substrate; hit rate 1% among 390,000; Potency, µM (doses to about 114 µM), for inactives: top-dose activity change, negative = inhibition, actives largely listed as inhibitors; further: potency means the concentration at half of the fitted maximal effect; nearly all actives have a fitted effect of over 65% in size
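Rat TrxR1 (90 nM in the dispensed reagent) was pre-reduced with 400 uM NADPH for 5 min at room temperature, then incubated with compound for 15 min. After 400 uM selenite was added, NADPH fluorescence (Ex 340/Em 450 nm) was followed for 8 min.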
The depositor's hits bear a star; ? = inconclusive; · = not tested or not shown; [ ] = another dose, or the depositor's remark. Hits are enriched below; roughly 1.2% of the tested compounds scored in any of these assays. Unless noted, the call rests on the fitted dose curve; in most records, active means well fitted curve in the direction sought with a large enough effect; inconclusive means small, poorly fitted or top-dose-only effect, or another doubt; inactive means no such curve, though single readings can be large; an effect the other way counts as inactive or inconclusive. Unless noted, on the % scale 0 is the no-effect control and ±100 the full control effect.

SMILES	TrxR1 substrate	PI4K2A block	PKM2 activator	GALK inhibitor	TrxR1 inh
COC(=O)C1(C)NC(c2ccc(Cl)cc2)C2C(=O)N(c3ccccc3)C(=O)C21 (stereo unspecified)	-2%	-1	-4%[11.5 µM]	-9%	17%
O=C(NCCO)c1ccc2nc(-c3ccco3)c(-c3ccco3)nc2c1	-3%	?	11%	1%	8.9µM*
O=C(COC(=O)c1cccs1)NCc1ccco1	3%	-1	0%	6%	?
CCN(c1ccccc1)C1SC(=O)N(c2ccccc2)C1=O (stereo unspecified)	-1%	·	·	·	9%
Cc1ccc(Sc2c(C)nn(C(=O)COc3ccccc3)c2C)cc1	14%	-9	·	·	41%
Oc1c(C(Nc2cccc(C(F)(F)F)c2)c2cccnc2)ccc2cccnc12 (stereo unspecified)	-14%	2	24%	1%	14µM*
COc1cccc(NC(=O)CCN2C(=O)c3ccccc3Sc3ncccc32)c1	-2%	0	6%	-3%	71µM*
O=C(CNC(=O)c1ccco1)OCC(=O)c1ccc2c(c1)CCCC2	0%	-9	3%	·	79µM*
COc1ccccc1Nc1ccc([N+](=O)[O-])cc1N	-7%	-6	2%	-2%	-3%
CCCCN(C)CCNC(=O)c1cc2cc3ccc(OC)cc3nc2o1	606%	3	·	3%	45µM*
C=C1CCC2C(C)(C)[C@H](O)CC[C@@]2(C)[C@@H]1COc1cc(=O)oc2ccccc12 (stereo partly specified)	-13%	3	1%	·	-8%
CCN(CC)S(=O)(=O)c1ccc2nc(NC(=O)c3cccnc3)sc2c1	-2%[57.1 µM]	0	·	·	13%[57.1 µM]
CC(C)(C)NS(=O)(=O)c1ccc(CCC(=O)NCc2ccco2)cc1	5%	-10	4%	3%	?
COC(=O)c1ccc(NC(=O)CCc2c(C)nc3c(c(C)nn3C(C)(C)C)c2C)cc1	-2%	-9	·	·	1%
COc1cccc2nc3cc(C)c(C)cc3nc12	?	-75*	-75%	-2%	?
Cn1nc(-c2ccccn2)nc2c(=O)n(C)c(=O)nc1-2	35µM*	-63*	6%	1µM*	?
Nc1ccc(O)cc1	?	?	·	·	14µM*
COc1ccccc1-n1c(SCC(=O)NC(C)(C)C)nnc1-c1ccco1	6%	3	3%	0%	8.9µM*
CCn1c2ccccc2c2cc(NC(=O)COC(=O)c3cc(F)cc(F)c3)ccc21	·	-3	·	·	·
CCCN1C(=O)C2(c3ccccc31)c1c(oc3ccccc3c1=O)C(=O)N2CCCOC(C)C (stereo unspecified)	-10%	2	·	·	-2%
O=C(CSc1nnc(-c2ccncc2)s1)Nc1ccccc1	7%[0.457 µM]	-12	4µM*	-3%	3%
CCCS(=O)(=O)Nc1c(C(=O)OC)[nH]c2ccccc12	-2%	-4	5%	·	-5%
[O-]/[N+](=C/c1cccnc1)c1ccc(Br)cc1	-9%	4	4%	0%	-2%
O=C(NCc1ccc(Cl)cc1)C1CCCN(c2ncccn2)C1 (stereo unspecified)	·	4	·	·	·
CC1(C)CC(=O)C2=C(C1)OC(N)=C(C#N)C21CCC2(CC1)OCCO2	15%	-3	3%	-1%	8.9µM*
SMILES	TrxR1 substrate	PI4K2A block	PKM2 activator	GALK inhibitor	TrxR1 inh
CCc1ccccc1NC(=O)c1ccc2c(c1)nnn2C1CCCC1	-5%[57.1 µM]	-3	·	·	2%[57.1 µM]
CCCc1cc(Nc2c(C)n(C)n(-c3ccccc3)c2=O)n2c(nc3ccccc32)c1C#N	-3%	-3	-17%	3%	?
Cc1ccc(NC(=O)CCS(=O)(=O)c2ccccc2)c(C)c1	·	-4	·	·	·
CC(=O)Oc1ccc(N2C(=O)C3C4C=CC(CO)(O4)C3C2=O)cc1 (stereo unspecified)	9%[57.1 µM]	-7	?	2%	3.2µM*
O=C(c1ccco1)N1CCN(Cc2csc(-c3ccccc3Cl)n2)CC1	1%	-4	12%	-5%	71µM*
Nc1nc(Sc2ccc([N+](=O)[O-])c3nonc23)c2[nH]cnc2n1	-32%	-52*	·	·	1.3µM*
N#C/C(=C\c1ccco1)C(=O)NCc1ccccc1	1%	0	-5%	-1%	22%
CCOC(=O)c1cc(CC)sc1NC(=O)CN1CCN(C(=O)c2ccco2)CC1	-6%	-8	5%	-5%	35µM*
Cc1c(Cl)cccc1NC(CC(=O)c1ccccc1)C(=O)OCC(=O)c1cccs1 (stereo unspecified)	-8%	6	16%	-5%	40µM*
Nc1c(Cl)cnn(-c2ccccc2)c1=O	4%	8	·	·	25%
CCOc1ccc(NC(=S)NC(=O)/C=C/c2ccco2)cc1	10%[57.1 µM]	-4	0%	-4%	-8%[57.1 µM]
COc1ccc(CNC(=O)CCS(=O)(=O)c2cccc3nonc23)cc1	12%[57.1 µM]	-5	13%	0%	11µM*
CCCCOC(=O)c1ccc(NC(=O)CSc2nc3c(c(=O)[nH]2)CCCC3)cc1	6%	2	·	·	19%
Cc1cc(C)cc(NC(=O)Cn2nnc(C(=O)Nc3cc(C)cc(C)c3)c2N)c1	4%	-7	·	·	9%
COc1ccc2c(C)c(CC(=O)N3CCN(C(=O)C4COc5ccccc5O4)CC3)c(=O)oc2c1 (stereo unspecified)	-6%	2	·	-4%	26%
CC(=O)Nc1ccc(NC(=S)NC(=O)/C=C/c2ccco2)cc1	2%	-20	-1%	-2%	40µM*
O=C(CN1CCN(c2ccccc2)CC1)c1c[nH]c2ccccc12	8%[57.1 µM]	0	·	0%	22%[57.1 µM]
CC(=O)Nc1sc(N/N=C\c2ccc(O)cc2)nc1-c1cccs1	-1%	-1	22µM*	0%	4%
CC1(C)C(/C=C/C=C/C=C/C=C2\N(CCCCS(=O)(=O)O)c3ccc4ccccc4c3C2(C)C)=[N+](CCCCS(=O)(=O)[O-])c2ccc3ccccc3c21	-16%	-65*	·	·	3.5µM*
COc1ccc(CN(CCN2CCOCC2)C(=O)c2cc(F)ccc2C)cc1OC	·	-1	·	·	·
C=CCNCc1ccc(OC)cc1OC	·	-1	·	·	·
O=C(c1cc2ccc3cccnc3c2[nH]1)N1CCN(c2ccc(Cl)cc2)CC1	0%	-3	·	·	4%
Fc1ccc(Nc2nnc(C(F)(F)F)s2)cc1Cl	-4%	3	-2%	-2%	7%[57.1 µM]
Cn1c(N)c(C(=O)COC(=O)c2cc(-c3ccco3)nc3ccccc23)c(=O)n(C)c1=O	30%[57.1 µM]	?	22%	·	13µM*
COc1ccc(C(C)(C)C)cc1NC(=O)c1[nH]c(C)c(C(C)=O)c1C	-8%	-15	18µM*	13%	4%
COc1ccc(OC)c(CNC(=O)C2CCCCN2S(=O)(=O)c2ccc(F)cc2)c1 (stereo unspecified)	-11%[57.1 µM]	-9	·	·	-16%[57.1 µM]
O=c1cc(-c2ccc(OCc3ccccc3)cc2)oc2cc(OCc3ccccc3)cc(OCc3ccccc3)c12	4%	-9	·	·	40µM*
O=C(N/N=C/C=C/c1ccco1)c1cccnc1	-12%	-4	16%	-2%	5.6µM*
